Drawing on PubChem BioAssay (NCI), this text covers growth for 31 compounds.

About 83,000 compounds went through this panel and 20% of them were active in at least one assay; those are over-represented in the sample as a whole.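 A percent growth of 40 corresponds to 60% growth inhibition; 0 means no net growth; -100 means all cells died. Active threshold: below 10.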 Values without a mark were called inactive. The source made the active and inactive calls.

The experiment deals with BT-549 breast. Nature of the experiment: NCI-60 one-dose screen, 48 h (100 = growth as untreated, 0 = no growth, -100 = all killed). The following applies: 10 µM unless noted.
On to `C=C(C)[C@@H]1CC[C@]2(C(=O)OC)CC[C@]3(C)[C@H](CC[C@@H]4[C@@]5(C)CC/C(=N\OCCC(=NCCC#N)NOCCC#N)C(C)(C)[C@@H]5CC[C@]43C)[C@@H]12`, for which the growth is 4.4% [100 µM] (active).
For the compound `CCCCN(CC)CC(CC)Nc1cc(OC)cc2cccnc12` (stereo unspecified), the growth is 110%.
Then `COc1ccccc1S(=O)Nc1ccccc1` (stereo unspecified), with 108%; and `COc1cc(Cl)cc(-c2nn(C(=O)NS(=O)(=O)c3ccccc3)cc2-c2ccncc2)c1`, with 36.9%.
The value for `COc1ccc(CC(C#N)c2ccc(Cl)cc2)cc1` (stereo unspecified) was 74.9%.
With `COc1cc2c(c(OC)c1OC)-c1cc(I)c(O)cc1[C@@H](NC(C)=O)CC2`, the growth is 3.61% (active).
On to `O=C(O)CSCc1nnc2n(Cc3ccccc3)c(=O)c3c4c(sc3n12)CCCC4`, for which the growth was 101%.
With `COc1ccc(C2NC(=O)C(C#N)c3c2sc2c(F)cccc32)cc1` (stereo unspecified), the growth was 56.4%.
Regarding `CCN=C1C=CC(=C(c2ccc(N(CC)CC)cc2)c2ccc(N(CC)CC)cc2)c2ccccc21`, the growth is -67.2% (active).
For the compound `CC1(C)C(=NO)C(C)(C)C1=NO`, the growth is 116%.
As to `Cc1cc(SC#N)ncn1`, the growth is 126%.
`COCc1nc2ccccc2[nH]1`: the growth was 164%.
Regarding `CCN1CCN(CC(=O)Nc2nc3ccc(NCc4ccc(Cl)cc4)cc3s2)CC1`, the growth was 76.4%.
`C=C(C)C1CCC2(C(=O)O)CCC3(C)C(CCC4C5(C)CCC(OC(=O)NCc6ccccc6)C(C)(C)C5CCC43C)C12` (stereo unspecified): the growth was 64.8%.
As for `CCc1ccc(C2=C/C(=C/c3ccccc3)C(=O)N2CCc2ccc(S(N)(=O)=O)cc2)cc1`, the growth was 100%.
As to `CCN(CC)c1ccc2cc(NC(=O)OCCNC(=O)CCNC(=O)[C@H](CC(C)C)NC(=O)C(C)(C)NC(=O)C(C)(C)NC(=O)[C@H](CC(C)C)NC(=O)CCNC(=O)C(C)(C)NC(=O)[C@H](CC(C)C)NC(=O)CCNC(=O)[C@@](C)(CC)NC(=O)[C@H](C)NC(=O)CCNC(=O)C(C)(C)NC(=O)[C@H](C)NC(=O)[C@@H]3CCCN3C(=O)[C@@](C)(CC)NC(=O)[C@H](Cc3ccccc3)NC(=O)C3CCCN3C(=O)C(C)(C)NC(=O)C3CCCN3C(=O)C(C)(C)NC(C)=O)c(=O)oc2c1` (stereo partly specified), the growth was -93.3% (active).
In the case of `COC(=O)c1cc2c(=O)[nH]cc3c2c(n1)CCC3`, the growth was 108%.
For `C=C(CC(=O)OC)C(C)=O`, the growth is 127%.
For `COc1ccc2c(c1)c(-c1noc(C(=O)c3cn(C)c4ncc(Br)cc34)n1)cn2C`, the growth was 82.7%.
The value for `CC(C)(C)OC(=O)N1C=C/C(=C\Cn2cc(-c3ccccc3)nn2)CC1` was 58.1%; that for `COc1cc2c(c(OC)c1OC)-c1ccc(NNC(N)=S)c(=O)cc1[C@@H](NC(C)=O)CC2` was -5.6% (active); that for `CC(C)OC(=O)Nc1cc(F)ccc1F` was 111%.
The value for `C=C(C)[C@@H]1CC[C@]2(C)[C@H](CC[C@@H]3[C@@H]([C@@](C)(O)CCC=C(C)C)CC[C@]32C)[C@@]1(C)CCC(=O)O` was -22% [100 µM] (active).
As to `COc1cc(-c2cc(-c3ccc(Nc4ncnc5cc(Cl)ccc45)cc3)nc(N3CCCCC3)n2)cc(OC)c1OC`, the growth was 84%.
Regarding `Cc1ccc(NC(=S)/N=c2/n(-c3ccccc3)nc3n2CCN3C2=NCCN2)cc1`, the growth was -6.96% (active).
Regarding `COc1c(B(O)O)cccc1-c1nc2ccc3[nH]ncc3c2c2c1CCC2`, the growth is 60%.
Regarding `O=C1Nc2ccccc2/C1=C/C(=O)c1ccc(N2CCCC2)cc1`, the growth is 107%.
The value for `COc1cc(C(=O)/C=C/c2c(-c3ccc(F)cc3)nc3sccn23)cc(OC)c1OC` was 19.2%; that for `COc1ccc(C2CC(c3cc(OC)c(OC)c(OC)c3)=NN2C(C)=O)cc1OCC(=O)Nc1nc2ccc(C(F)(F)F)cc2s1` (stereo unspecified) was 47.5%.
Consider `CN(C)c1cc(NN=C(c2ccc(O)cc2)c2ccc(O)cc2)c([N+](=O)[O-])cc1[N+](=O)[O-]`, for which the growth is 115%.
As for `CC[C@@](C)(NC(=O)[C@H](C)NC(=O)CCNC(=O)C(C)(C)NC(=O)[C@H](C)NC(=O)[C@@H]1CCCN1C(=O)[C@@](C)(CC)NC(=O)[C@H](Cc1ccccc1)NC(=O)C1CCCN1C(=O)C(C)(C)NC(=O)C1CCCN1C(=O)C(C)(C)NC(C)=O)C(=O)NCCC(=O)N[C@@H](CC(C)C)C(=O)NC(C)(C)C(=O)NCCC(=O)N[C@@H](CC(C)C)C(=O)NC(C)(C)C(=O)NC(C)(C)C(=O)N[C@@H](CC(C)C)C(=O)NCCC(=O)NCO` (stereo partly specified), the growth is -97.3% (active).
